The results in this text go back to PubChem BioAssay (NCI).

“And” between values parts separate entries of the source, which are not always exact repeats. Equal values may be shown once. The panel holds about 83,000 compounds, 20% with a hit somewhere; the sample as a whole holds those more often.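 Cells were grown in 96-well plates and exposed to the test compound at a single concentration for 48 hours; results are reported as percent growth, with values below 10 considered active.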 A number with no mark means an inactive call. The source made the active and inactive calls.

Some test systems named below: DU-145 prostate; K-562 leukemia; MALME-3M melanoma; MDA-MB-231 breast; RXF 393 renal; SF-268 CNS; SF-295 CNS; SF-539 CNS; UACC-257 melanoma; M14 melanoma; HCT-15 colon; HT29 colon; SNB-75 CNS; SNB-19 CNS; U251 CNS; PC-3 prostate; SK-MEL-5 melanoma; UACC-62 melanoma; LOX IMVI melanoma; SK-MEL-28 melanoma.
Common to all, as to experiment: NCI-60 one-dose screen, 48 h (100 = growth as untreated, 0 = no growth, -100 = all killed)
Common to all, as to conditions: 10 µM unless noted

`Nc1cc(-c2c[nH]c3ccc(Cl)cc23)nc2cc(-c3c[nH]c4ccccc34)nn12`: the growth in the assay on DU-145 prostate was 8.69% (active); in the assay on K-562 leukemia, 6.27% (active); in the assay with MALME-3M melanoma, -68.2% (active); in the assay with MDA-MB-231 breast it was -79.2% (active); in the assay on RXF 393 renal, -21.5% (active); in the assay with SF-268 CNS, 9.75% (active). Moreover, the growth in the assay on SF-295 CNS was -79.4% (active); in the assay on SF-539 CNS, -81.5% (active); with UACC-257 melanoma, -73.2% (active); in the assay with M14 melanoma it was -25.8% (active); in the assay with HCT-15 colon it was -87.1% (active); with HT29 colon, -59.7% (active). The growth was 19.4% in the assay with SNB-75 CNS; -59.5% (active) in the assay with SNB-19 CNS; -74.4% (active) with U251 CNS; -12% (active) in the assay on PC-3 prostate; -87% (active) in the assay with SK-MEL-5 melanoma; -82.7% (active) with UACC-62 melanoma. Further, the results for the growth in the assay on LOX IMVI melanoma and with SK-MEL-28 melanoma were -94.6% (active) and -66.9% (active), respectively.

For `CSc1ccc(OCc2nc3ccccc3n2-c2cccc(NS(C)(=O)=O)c2)cc1`, the growth with DU-145 prostate is 103% and 67.1%; in the assay on K-562 leukemia it was 94.4% and 106%; in the assay on MALME-3M melanoma it was 95.3% and 84.1%; in the assay on MDA-MB-231 breast, 118% and 57.3%; in the assay on RXF 393 renal it was 81.7% and 84.1%; with SF-268 CNS, 92.4% and 101%. The growth was 106% and 96.5% in the assay with SF-295 CNS; 93.2% and 89.5% in the assay with SF-539 CNS; 116% and 107% in the assay on UACC-257 melanoma; 119% and 81.6% in the assay with M14 melanoma; 115% and 93.4% in the assay with HCT-15 colon; 109% and 110% with HT29 colon. Besides, the growth in the assay with SNB-75 CNS is 79.6% and 68.9%; in the assay on SNB-19 CNS, 102% and 85.6%; in the assay with U251 CNS it was 104% and 76.9%; in the assay with PC-3 prostate, 80.5% and 93.4%; in the assay with SK-MEL-5 melanoma, 98% and 104%; in the assay with UACC-62 melanoma, 86.1% and 100%. Moreover, the growth in the assay on LOX IMVI melanoma was 88.9%; in the assay on SK-MEL-28 melanoma it was 119% and 99.1%.

As to `CC(C)(C)C(=O)c1c2c(c3ccc4c5ccccc5ccc4n13)C(=O)c1ccccc1C2=O`, the growth in the assay on DU-145 prostate was 95.6%; in the assay on K-562 leukemia, 103%; in the assay with MALME-3M melanoma it was 9.73% (active); in the assay with MDA-MB-231 breast, 85.7%; with RXF 393 renal, 105%; in the assay with SF-268 CNS, 101%. Besides, the growth was 99.6% in the assay with SF-295 CNS; 87.2% in the assay with SF-539 CNS; 105% in the assay on UACC-257 melanoma; 71.3% in the assay on M14 melanoma; 81.7% in the assay on HCT-15 colon; 111% in the assay with HT29 colon. Moreover, the growth in the assay with SNB-75 CNS is 122%; in the assay with SNB-19 CNS it was 88.7%; in the assay with U251 CNS, 98.5%; in the assay on PC-3 prostate, 83%; in the assay with SK-MEL-5 melanoma, 78.8%; with UACC-62 melanoma it was 97.2%. Further, the values for the growth in the assay on LOX IMVI melanoma and in the assay with SK-MEL-28 melanoma were 73.2% and 105%, respectively.

With `COc1ccc(Nc2ncnc3sc4c(c23)CCN(Cc2ccccc2)C4)cc1`, the growth in the assay on DU-145 prostate is 94.3%; with K-562 leukemia, 45.3%; in the assay on MALME-3M melanoma, 107%; in the assay on MDA-MB-231 breast, 87.5%; with RXF 393 renal, 74.6%; with SF-268 CNS, 66.1%. Besides, the growth is 67.6% with SF-295 CNS; 91.3% in the assay on SF-539 CNS; 94.6% in the assay with UACC-257 melanoma; 81.1% in the assay on M14 melanoma; 74.9% in the assay with HCT-15 colon; 98.1% with HT29 colon. Moreover, the growth in the assay with SNB-75 CNS was 89.2%; in the assay on SNB-19 CNS, 90.8%; in the assay on U251 CNS, 88.9%; in the assay with PC-3 prostate, 68.8%; with SK-MEL-5 melanoma, 70.4%; in the assay with UACC-62 melanoma, 43.5%. Also, the growth with LOX IMVI melanoma is 52.2%; in the assay on SK-MEL-28 melanoma, 99.8%.

Turning to `CN1C(=O)/C(=C/c2ccco2)S/C1=N/c1nccs1`, the growth was 107% in the assay with DU-145 prostate; 101% with K-562 leukemia; 118% in the assay on MALME-3M melanoma; 109% with MDA-MB-231 breast; 111% in the assay on RXF 393 renal; 107% in the assay on SF-268 CNS. Also, the growth was 102% in the assay on SF-295 CNS; 103% in the assay with SF-539 CNS; 117% with UACC-257 melanoma; 117% in the assay with M14 melanoma; 93.8% in the assay on HCT-15 colon; 103% with HT29 colon. Also, the growth in the assay on SNB-75 CNS was 97.4%; in the assay on SNB-19 CNS, 99.4%; in the assay on U251 CNS it was 111%; with PC-3 prostate it was 98.1%; in the assay on SK-MEL-5 melanoma, 98.9%; with UACC-62 melanoma it was 86.7%. In addition, the growth in the assay on LOX IMVI melanoma was 97.7%; with SK-MEL-28 melanoma, 112%.

With `Cc1ccc(C(=O)Nc2cc(-c3ccncc3)cc(C(F)(F)F)c2)cc1C#Cc1cnc2cccnn12`, the growth is 68.9% with DU-145 prostate; 2.38% (active) in the assay with K-562 leukemia; -11.8% (active) in the assay on MALME-3M melanoma; 23.7% with MDA-MB-231 breast; 28.8% in the assay on RXF 393 renal; 79.4% in the assay on SF-268 CNS. For the same molecule, the growth with SF-295 CNS is 46.3%; in the assay on SF-539 CNS it was 32.3%; in the assay with UACC-257 melanoma, 40.9%; in the assay with M14 melanoma it was 8.59% (active); with HCT-15 colon it was 40.5%; in the assay with HT29 colon it was 26.9%. In addition, the growth in the assay with SNB-75 CNS is 93.7%; with SNB-19 CNS, 92.9%; with U251 CNS it was 66.5%; with PC-3 prostate, 75.1%; in the assay with SK-MEL-5 melanoma, 34.4%; with UACC-62 melanoma, 14.4%. Moreover, the growth in the assay on LOX IMVI melanoma was 11.1%; in the assay on SK-MEL-28 melanoma it was 16.2%.
